Only some compounds are listed: those with a hit (about 2.1% of all), similar ones and a draw of the others.
D2 ag-1: D2 dopamine receptor (human) agonism | activation, % at 2 µM | 340,000 compounds, 0.53% hits | HEK293 T-REx D2 cells, calcium flux agonist mode | P14416;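 active = activation over 3 SD above normal in the single-dose calcium agonist read, cut at about 30% in these data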; also: 0% is about no effect
Target sequence (P14416 whole entry, looked up): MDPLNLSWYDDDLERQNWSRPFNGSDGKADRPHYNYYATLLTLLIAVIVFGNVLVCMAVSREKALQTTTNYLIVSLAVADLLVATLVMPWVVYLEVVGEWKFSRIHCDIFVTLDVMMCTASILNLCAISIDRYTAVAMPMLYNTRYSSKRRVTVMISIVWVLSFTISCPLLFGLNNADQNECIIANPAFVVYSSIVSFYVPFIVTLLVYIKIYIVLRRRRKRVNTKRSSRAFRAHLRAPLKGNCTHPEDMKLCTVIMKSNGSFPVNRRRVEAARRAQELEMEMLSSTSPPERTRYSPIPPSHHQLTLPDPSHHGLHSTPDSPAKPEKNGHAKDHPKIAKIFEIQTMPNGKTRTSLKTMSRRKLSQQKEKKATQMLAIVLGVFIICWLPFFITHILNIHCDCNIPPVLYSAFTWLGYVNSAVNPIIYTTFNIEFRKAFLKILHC
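Calcium-flux readout, 1 cycle/sec over 180 s following compound pin transfer, in inducible HEK293 Trex D2 cells (force-coupled); dopamine controls included. Positive calcium responses during this window marked compounds as potential agonists.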
D2 PAM-1: positive allosteric modulators of human D2 dopamine receptor. P14416. DiscoveRx D2 beta-arrestin cells, luminescence, 90 min; 100% = 57 uM dopamine signal. potentiation, % (concentration not given with the values). 360,000 compounds, 0.23% hits. AID 624464; in the data active = potentiation above about 50%; inconclusive = mostly about 30% to 49%
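PathHunter D2 cells, attached overnight at 37 deg C, received compound in DMSO plus dopamine at EC20 (50 nM final) for 90 min at 37 deg C. Beta-arrestin recruitment was read as luminescence after 1 h with detection reagent at ambient temperature.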
LDHA inh: LDHA (human) enzyme inhibition; P00338; purified LDHA, NADH/diaphorase-resazurin fluorescence; hits give low values; activity change, % (values are at about 110 or 230 µM); 480,000 compounds, 0.15% hits; in the data active = activity change below about -30%; inconclusive = mostly about -25% to -30%;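 also: plate controls were DMSO wells for no effect and wells without enzyme for full effect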
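Resorufin fluorescence (ex540/em590), read at 0 and 20 min after diaphorase/resazurin addition, reports the NADH left after a 5 min room-temperature reaction of 2 nM human LDH5 with 0.06 mM NADH and 0.2 mM pyruvate.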
D2 antag: antagonists of human D2 dopamine receptor. inhibition, % at 10 µM. P14416. HEK293 TREx D2 cells, calcium flux, dopamine EC80. 340,000 compounds, 2% hits; in the data active = inhibition above about 30%; inactive = below that, where a call was filed; also: 0% is about no effect
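Tetracycline-induced HEK293 TREx cells expressing D2 receptor forced-coupled to calcium signalling, loaded with no-wash calcium dye. Compounds added and calcium flux read 180 s, then dopamine added at EC80 and read a further 180 s.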
D2 ag-2: activates the human D2 dopamine receptor | activation, % (no concentration beside the values) | DiscoveRx PathHunter D2 beta-arrestin, luminescence, 90 min; 100% = 57 uM dopamine signal | 360,000 compounds, 0.084% hits | AID 624465 | P14416; in the data active = activation above about 40%; inconclusive = between about 15% and that limit
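DiscoveRx PathHunter D2 beta-arrestin cells (2,100/well) attached overnight, then compound-stimulated 90 min at 37 C in HBSS/10 mM HEPES/0.1% Tween-20 buffer; beta-galactosidase complementation read by luminescence after 1 h at ambient temperature. Dopamine 57 uM final (EC100) as control.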
D2 PAM-2: D2 dopamine receptor (human) potentiation; P14416; HEK293 T-REx D2, calcium flux, EC20 dopamine potentiation; potentiation, % at 10 µM; 340,000 compounds, 0.34% hits;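 active = potentiation over 3 SD above the plate norm, cut at about 30% in these data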; also: 0% is about no effect
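Tetracycline-induced Hek293 Trex D2 cells, force-coupled to calcium, loaded with no-wash calcium dye. Compound added with 180 s kinetic read for agonism, then EC20 dopamine and a further 180 s read for potentiation.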
Active calls of the source: *; ? = inconclusive; / = not tested or not shown.

SMILES	D2 ag-1	D2 PAM-1	LDHA inh	D2 antag	D2 ag-2	D2 PAM-2
COc1cc(C(=O)OCC(=O)Nc2ccccc2C(=O)NC2CC2)c([N+](=O)[O-])cc1OC	-0.2	-0.1	0.9	34.1*	-1.2	-9.7
Cc1ccc(NC(=O)CS(=O)CC(=O)Nc2ccc(N3CCOCC3)cc2)cc1Cl (stereo not drawn)	-1.2	1.7	-30.7*	4.2	-1.9	4.7
CC(C)CC(=O)Nc1ccc(C(=O)Nc2ccc(CCC(=O)O)cc2)cc1	/	/	10.5	/	/	/
O=C(N/N=C/c1ccccc1O)C1CC(=O)N(c2ccc(Cl)cc2)C1 (stereo not drawn)	0.1	-19.1	0.7	35.2*	2.6	-23.4
Oc1ccc(/C=N/N2CCCCC2)cc1O	/	-10.8	4.2	/	43.5*	-3.1
CCOC(=O)C1CCCN(C(=O)c2cc(-c3ccncc3)nc3ccccc23)C1 (stereo not drawn)	-0.3	8.9	-1.9	-3.9	-4.0	8.4
Cc1ncc(-c2ccc(S(=O)(=O)Nc3cccc(Cl)c3C)cc2)o1	/	/	-30.6*	/	/	/
O=C(COC(=O)[C@H](Cc1ccccc1)N1C(=O)c2ccccc2C1=O)Nc1ccc2c(c1)OCO2	0.7	4.8	-2.2	-9.2	-3.5	-13.8
O=C(CCc1ccc(O)c(O)c1)N/N=C/c1ccc2c(c1)OCO2	18.7	-0.8	5.1	42.3*	?	2.0
CC(C)=CCC/C(C)=C/C=N/NC(=S)Nc1ccccc1	/	/	-0.6	/	/	/
Fc1ccc([C@@H]2CCNC[C@H]2COc2ccc3c(c2)OCO3)cc1	14.6	-6.1	-2.4	40.7*	2.9	-9.4
COc1ccc(Cl)cc1NC(=O)[C@H]1C[C@@H]2CCCN2[C@]12C(=O)Nc1c(Cl)cc(C)cc12	/	/	3.4	/	/	/
COc1ccc(-c2c(-c3ccccc3)c(C(=O)C(=O)NCCCN(C)C)n3ccc4cc(OC)c(OC)cc4c23)cc1OC	0.4	-15.8	-0.4	48.3*	-2.5	-23.7
Cc1ccc[n+](CC(=O)Nc2cc(C(F)(F)F)ccc2Cl)c1	-1.1	-36.5	-2.2	15.6	0.2	-23.9
Fc1ccccc1CSc1nnc(-c2c[nH]c3ccccc23)n1C1CC1	/	/	2.7	/	/	/
O=C(O)CCC(NC(=O)C1(c2ccccc2)CCCC1)C(=O)O (stereo not drawn)	/	/	-6.0	/	/	/
CN(C)c1cc2c(cc1NC(=O)c1cccs1)n(C)c(=O)c(=O)n2C	/	/	19.3	/	/	/
Cc1ccc(N2CC(C(=O)OCc3ccc([N+](=O)[O-])cc3)CC2=O)cc1 (stereo not drawn)	0.5	-2.5	-5.0	-16.5	-1.4	30.6*
Cc1cccn2c(=O)c3cc(C(=O)N4CC(C)CC(C)C4)sc3nc12 (stereo not drawn)	1.9	-3.8	-8.7	-3.1	-4.5	37.9*
O=C(c1ccccc1O)N1N=C(C(F)(F)F)CC1(O)c1ccc([N+](=O)[O-])cc1 (stereo not drawn)	0.9	-12.6	1.1	-5.9	-7.2	-7.0
OC(COCc1cccs1)CN1CCN(c2ccccc2Cl)CC1 (stereo not drawn)	/	-31.4	-6.4	/	3.0	-23.6
Cc1c(CN2CCCC(C(=O)Nc3cccc(-n4cccn4)c3)C2)cnn1C (stereo not drawn)	-3.1	-19.4	-0.8	46.6*	-3.2	-17.5
COc1ccc(Cl)cc1NC(=S)NCCc1ccc(S(N)(=O)=O)cc1	0.2	-16.2	-1.5	23.8	-4.1	-3.5
CCOC(=O)C(CC(=O)O)c1ccccc1 (stereo not drawn)	/	/	2.6	/	/	/
O=C(C[n+]1cccc(CNC(=O)c2ccc(OC(F)F)cc2)c1)Nc1cc(C(F)(F)F)ccc1Cl	-1.2	-38.8	0.0	63.0*	-2.1	-18.7
SMILES	D2 ag-1	D2 PAM-1	LDHA inh	D2 antag	D2 ag-2	D2 PAM-2
Cc1ccc2oc(C(=O)Nc3ccc(S(N)(=O)=O)cc3)cc(=O)c2c1	/	/	-3.1	/	/	/
COc1ccc(-c2nnc(SCC(=O)c3[nH]c(C)c(C(C)=O)c3C)o2)cc1	0.4	-4.1	-5.4	-8.5	0.8	38.1*
C/C=C/c1ccc(OCCCCN2CC(C)CC(C)C2)c(OC)c1 (stereo not drawn)	-0.3	-16.0	-14.9	38.0*	-3.6	-25.1
CC1CCN(CCOCCOc2ccc(Cl)cc2Br)CC1	0.0	-30.5	-33.7*	68.6*	-2.0	-20.9
CCOc1ccc(Oc2ccc(Cl)cc2NC(=O)Cn2c(=O)c3c(ncn3C)n(C)c2=O)cc1	/	/	-0.3	/	/	/
Fc1ccc(NC(=S)NCCc2ccc(Cl)cc2)cc1	-1.4	-14.5	-1.0	31.7*	-1.2	-2.1
Cc1ccc(C(=O)c2cnc3ccccc3c2-c2ccccc2)cc1	1.8	-7.0	0.6	-3.8	-4.2	30.8*
COCCn1c(=O)[nH]c2cc(C(=O)NCCN3CCN(c4ccccc4)CC3)ccc2c1=O	83.5*	-0.3	-11.7	143.5*	?	-28.1
Cc1cc(C)c2sc(N(CCN(C)C)C(=O)c3cc(Cl)sc3Cl)nc2c1	0.3	-22.7	6.8	8.5	-4.7	-6.4
Cc1cc(NC(=O)c2cc(-c3ccccc3C)nc3ccccc23)no1	-0.4	-12.8	-16.3	-0.8	-1.2	-9.2
O=[N+]([O-])c1nn(-c2ccc3c(c2)OCCO3)n(O)c1=NCc1ccccc1Cl	-0.2	54.3*	-7.6	23.9	12.4	-1.6
CCOc1ccccc1NC(=O)CSc1nnnn1Cc1ccccc1	-1.8	-8.2	-1.0	10.3	1.6	-10.7
O=Cc1ccc(-c2ccc(I)cc2Cl)o1	/	/	-7.2	/	/	/
O=C(NCC1CCCO1)c1cc(S(=O)(=O)Nc2ccc(Br)cc2)ccc1Cl (stereo not drawn)	0.2	8.8	-0.8	52.5*	2.1	2.6
C=CCNCCOc1ccc(C)cc1[N+](=O)[O-]	0.1	-7.6	-13.1	45.8*	-3.6	-30.8
Cc1ccc(-c2cc(C(F)F)nc(NCc3cccs3)n2)cc1	1.3	-5.0	1.5	11.0	-3.5	3.4
CSc1ccccc1OCc1cc(C(=O)N2CCCC(C)C2)no1 (stereo not drawn)	-1.5	3.9	-1.3	0.9	-1.5	-7.1
Cc1ccc(N=C(NOC(=O)c2ccccc2)c2nonc2N)c(C)c1	0.1	95.3*	0.2	-19.2	10.5	-1.5
Cc1nc2sc(C(=O)OCC(=O)N3c4ccccc4CC3C)c(C)c2c(=O)[nH]1 (stereo not drawn)	5.4	-0.7	-1.3	52.3*	-0.6	-6.6
CCOc1ccc(/C=N/n2c(-c3ccccc3)n[nH]c2=S)cc1	-1.8	-0.8	-0.9	41.2*	?	-8.4
Cc1nc2ccc(NC(=O)c3ccc([N+](=O)[O-])cc3[N+](=O)[O-])cc2s1	0.2	51.6*	1.7	-3.0	?	-9.1
CC(C)NC(=O)C1(c2ccccc2)CCOCC1	1.3	-15.5	-6.8	-26.0	-2.8	34.9*
CC(=O)c1ccc(S(=O)(=O)N2CCN(CCOc3ccc(Br)cc3)CC2)cc1	0.9	-3.4	2.4	-6.3	2.3	-0.3
CCOc1ncccc1C(=O)Nc1nnc(C2CC2)s1	2.3	-22.7	-2.6	-26.8	0.3	37.0*
